A-T KAP1 phos: candidate therapy for ataxia-telangiectasia; F2112 A-T fibroblasts, KAP-1 phosphorylation AlphaLISA; neocarzinostatin DNA damage 30 min before lysis; Potency, µM (highest dose often 57.5 µM), for the others: at the top dose activation, hits mostly activators; 320,000 tested, 0.19% active; further: potency means the concentration at half of the fitted maximal effect; % of control where 0% means no effect; nearly all actives have a fitted effect of over 45% in size
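hTERT-immortalized A-T patient fibroblasts (F2112), 500 cells/well in OPTI-MEM, 1% FBS, got compounds for 60 min, then NCS for 30 min at 37C. Lysates were then assayed for phospho-KAP-1 by AlphaLISA (anti-pKAP1 donor, anti-KAP1 acceptor beads), 6 hr at 25C.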
RGS4 inh: human RGS4 inhibition | P49798 | Transcreener GDP fluorescence polarization, RGS4-accelerated GTP hydrolysis | Potency, µM (doses to about 114 µM), inactives show at the highest dose activity change, negative = inhibition, actives largely listed as inhibitors | 390,000 tested, 0.039% active; further: potency means the concentration at half of the fitted maximal effect; on the % scale 0 is the no-effect control and ±100 the full control effect; nearly all actives have a fitted effect of over 75% in size
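MLSMR compounds (23 nl, pin-transferred) preincubated 10 min at room temperature with a 500nM (2x) first reagent, then RGS4 at 900nM (2x) plus Transcreener GDP mix added; fluorescence polarization (620/688 nm) read before and after 90 min at 30 °C.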
TRPV1 potentiator: human TRPV1 potentiation. potentiation, % at 8.33 µM. TRPV1-expressing cells, Fluo-8 calcium influx, capsaicin EC20 potentiation. 320,000 tested, 0.02% active; in the data active means potentiation above about 80%; inconclusive means between about 30% and that limit; further: 0% is about no effect
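Cells expressing TRPV1 were dye-loaded with Fluo-8 and read kinetically: 10 s baseline, 3 min after compound (agonist portion), then 2 min after EC20 capsaicin (allosteric enhancer portion). Calcium-bound dye fluorescence at 480/520 nm.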
TRPML1 ag: human mucolipin-1 channel agonism. Q9GZU1. TRPML1-expressing cells, Ca2+ dye fluorescence, FDSS. activation, % (test concentration not listed). 410,000 tested, 0.12% active. AID 624414; in the data active means activation above about 50%; inconclusive means mostly about 30% to 49%; further: 0% is about no effect
Target sequence (Q9GZU1 whole entry, looked up): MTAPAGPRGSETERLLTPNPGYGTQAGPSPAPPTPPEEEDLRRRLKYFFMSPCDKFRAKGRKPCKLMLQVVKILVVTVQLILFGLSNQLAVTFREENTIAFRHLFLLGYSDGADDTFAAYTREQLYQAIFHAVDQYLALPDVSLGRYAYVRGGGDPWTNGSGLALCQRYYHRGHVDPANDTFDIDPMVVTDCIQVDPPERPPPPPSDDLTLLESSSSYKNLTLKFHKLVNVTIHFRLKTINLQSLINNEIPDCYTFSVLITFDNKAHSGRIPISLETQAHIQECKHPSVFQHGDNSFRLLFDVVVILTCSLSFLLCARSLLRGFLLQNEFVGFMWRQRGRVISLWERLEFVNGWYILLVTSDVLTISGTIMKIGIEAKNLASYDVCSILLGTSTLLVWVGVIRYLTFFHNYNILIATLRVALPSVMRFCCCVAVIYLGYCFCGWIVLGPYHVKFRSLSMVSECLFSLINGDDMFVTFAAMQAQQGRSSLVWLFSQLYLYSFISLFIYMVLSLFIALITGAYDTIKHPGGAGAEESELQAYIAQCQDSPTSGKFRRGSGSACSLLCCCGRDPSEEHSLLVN
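Kinetic FDSS Ca2+ read in Tet-induced TRPML1-DL cells (ABD Ca8 dye plus quencher, 45-90 min RT loading): baseline, then compound, then 110 s agonist window; EC80 agonist 54-4 at 4uM final added afterwards for a 110 s antagonist window.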
TRPV1 ag: human TRPV1 agonism; 320,000 tested, 0.19% active; TRPV1-expressing cells, Fluo-8 calcium influx, agonist mode; activation, % at 8.33 µM; Q8NER1; in the data active means activation above about 80%; inconclusive means between about 30% and that limit; further: 0% is about no effect
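Cells expressing TRPV1 were dye-loaded with Fluo-8 and read kinetically: 10 s baseline, 3 min after compound (agonist portion), then 2 min after EC20 capsaicin (allosteric enhancer portion). Calcium-bound dye fluorescence at 480/520 nm.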
TRPML1 inh: blocks the human TRPML1 channel | TRPML1-inducible cells, Ca2+ dye fluorescence, FDSS; active compounds read low; inhibition of EC80 agonist-evoked calcium signal | activity change, negative = inhibition, % (test concentration not listed) | Q9GZU1 | 390,000 tested, 0.02% active; in the data active means activity change below about -50%; inconclusive means between about -30% and that limit;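 further: stimulus is agonist 54-4 at its EC80 concentration; on the % scale 0 is the no-effect control and ±100 the full control effect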
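Calcium fluorescence in TRPML1-DL cells induced overnight with Tet: a 110 s read after compound pin addition, then a 110 s antagonist read after challenge with 54-4 at 4 uM final (EC80).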
The depositor's hits bear a star; u = inconclusive; x = no result given; ! = repeats disagree; [ ] = another dose, or the depositor's remark. Rows were chosen to be rich in hits. Some 0.5% of all compounds tested hit in one or more screens of this group. Unless noted, the call rests on the fitted dose curve; in most records, active means well fitted curve in the direction sought with a large enough effect; inconclusive means small, poorly fitted or top-dose-only effect, or another doubt; inactive means no such curve, though single readings can be large; an effect the other way counts as inactive or inconclusive.

SMILES	A-T KAP1 phos	RGS4 inh	TRPV1 potentiator	TRPML1 ag	TRPV1 ag	TRPML1 inh
Nc1nnn(CC(=O)N/N=C/c2ccncc2)n1	9%	-9%	28	2	0	-16
CCO[C@H]1OC(C(=O)N2CCN(C)CC2)=C[C@@H](c2csc3ccccc23)[C@@H]1CCCO	20µM*	2%	14	0	2	-16
CSc1ccc(S(=O)(=O)NCCSC(C)(C)C)cc1	x	-20%	-5	0	18	28
O=C(c1ccc(C(F)(F)F)cc1)C1CCCN(C(=O)CCc2ccncc2)C1 (stereo unspecified)	21%	-42%	-14	0	87*	1
CCOC(=O)[C@H]1[C@H]2COc3ccc(Br)cc3[C@@H]2N2C(=O)c3ccc(C)cc3NC(=O)[C@@]12C	21%	-5%	13	2	80*	31
O=c1cc2oc3cc(O)c(O)cc3c(-c3ccccc3O)c-2cc1O	-8%	-36%	7	16	17	14
COC(=O)c1cc(NC(=O)Nc2ccccc2)ccc1Cl	x	-27%	-21	1	83*	14
CCN1C(=O)/C(=C/C=C2\N(CC)c3cc(S(=O)(=O)N(C)C)ccc3N2c2ccccc2)SC1=S	-6%	-8%[11.4 µM]	19	x	11	x
Cc1cc2nc3n(c2cc1C)CC1CC(C(=O)NCC2CC2)N(C)C31 (stereo unspecified)	28µM*	-8%	-7	-1	-1	-1
O=C(Nc1cc(Cl)cc2c1-c1ccc(Cl)cc1C2O)C(Cl)Cl (stereo unspecified)	x	-29%	x	3	x	21
CCCC1(C)C(C#N)(C#N)C1(C#N)C#N	x	9.5µM*	x	x	x	x
Cc1noc(/C=C/N(C)C)c1S(=O)(=O)N(C)CC(=O)N1CCc2ccccc21	7%	-16%	3	0	0	10
O=C(Cc1ccccc1)Nc1nc2ccc(Cl)cc2c2nc(-c3ccco3)nn12	x	38µM*	x	x	x	x
O=C(Nc1ccc(F)cc1)N(CCCN1CCOCC1)Cc1cc2cc3c(cc2[nH]c1=O)OCCO3	14µM*	-6%	8	-1	0	29
CC1(c2nnc(-c3cccc(Cl)c3)o2)CC(c2cccc([N+](=O)[O-])c2)=NO1 (stereo unspecified)	9%	28%	-6	-1	11	-9
O=S(=O)(Cc1ccccc1Cl)CC(O)COc1ccccc1Cl (stereo unspecified)	1%	-8%[11.4 µM]	7	-1	10	6
COc1cccc(/C=N/n2c(SC)nnc2-c2ccccc2)c1OC	5%	-9%	-22	0	28	-5
Cc1nc(Nc2ccc(Cl)cc2)c2oc3ccccc3c2n1	x	u	1	1	5	18
Cc1nn(CC(=O)Nc2c(F)cc(F)cc2Br)c(=O)c2cccn12	6%	-19%[11.4 µM]	-17	-1	0	-20
Cc1cc(-c2nnc(SCC(=O)N3C(C)CCCC3C)o2)no1 (stereo unspecified)	9%	-11%	0	0	-1	14
Cn1c(=O)cc2c3c(c(N4CCCCC4)ccc31)C(=O)c1ccccc1-2	-4%	11%	3	3	5	-5
Cc1ccc(C2=NS(=O)(=O)N(C)C(C(=O)NCc3cccs3)=C2)cc1	-3%	4%	7	0	92*	8
CN(C)c1ccc(/C=C/c2ccnc3c(O)cccc23)cc1	x	x	x	1	x	x
COCCCNC(=O)CN1C(=O)/C(=C/c2ccccc2)Sc2ccccc21	40µM*	2%	-2	-1	23	-1
COc1ccccc1C(=O)N=c1sc2c(C)ccc(OC)c2n1C	16µM*	-5%	-9	2	12	1
SMILES	A-T KAP1 phos	RGS4 inh	TRPV1 potentiator	TRPML1 ag	TRPV1 ag	TRPML1 inh
COc1ccc(NS(=O)(=O)c2cn(C)c(=O)n(C)c2=O)cc1	-4%	5%	-1	1	2	6
Cc1ccc(CN2CCN(Cc3cnc(C)s3)CC2CCO)o1 (stereo unspecified)	6%	-10%	1	0	-4	-1
Cn1c(=O)c(S(=O)(=O)C(C)(C)C)c(O)c2ccccc21	2%	-8%	4	1	-1	-23
COc1ccc(NC2CCCN(C(=O)c3oc(C)cc3C)C2)cc1OC (stereo unspecified)	-1%	-8%	6	1	14	2
CCOC(=O)c1c(C)[nH]c(C(=O)OC(C)C(=O)NC2(C#N)CCCCC2)c1C (stereo unspecified)	x	x	x	-1	x	-1
CCc1ccc(NC(=S)NC2CC3CCCC(C2)N3Cc2ccccc2)cc1 (stereo unspecified)	1%	8%[56.9 µM]	9	0	-1	-4
Cc1ccc(S(=O)(=O)N(C)c2ccc(C)c([N+](=O)[O-])c2)cc1	6%	24%	80*	2	-6	29
COc1ccc(/C=N/NC(=O)c2ccc3c(c2)OCO3)c(C(=O)O)c1OC	1%	24%	-8	0	80*	-2
O=C(CCc1ccccc1)Nc1nc2n(n1)C(c1ccccc1)CC(=O)N2 (stereo unspecified)	32µM*	16%	19	0	3	12
CN(Cc1ccccn1)C(=O)CC1C(=O)NCCN1Cc1cccc(Oc2ccccc2)c1 (stereo unspecified)	5%[11.5 µM]	6%	-24	0	0	-16
COc1ccc(CCNC(=O)COc2ccc(S(=O)(=O)NC(C)C)cc2Cl)cc1OC	-5%	-11%	-13	0	0	-61*
COc1ccc(CCNc2oc(COc3cccc(C)c3)nc2C#N)cc1OC	x	14%	x	4	x	56
CCCCCC(=O)NCC(C)NC(=O)CCCCC (stereo unspecified)	-1%	12%	-8	0	8	-5
Cn1ccc2c(N3CCCCC3)cc3c(c21)C1CCC3C1 (stereo unspecified)	x	x	x	57*	x	-24
O=C(c1cc(COc2ccc(F)cc2Cl)on1)N1CCC(c2ccncc2)CC1	6%	-24%	5	1	86*	34
Cc1ccc(NC(=O)CN(C)C(=O)c2cc3c(s2)CCCCC3)cc1	-6%	-2%	-17	1	20	-29
CCOc1ccccc1CNC(=O)C1CCCN(c2ncnc3c2nc2n3CCCCC2)C1 (stereo unspecified)	3%	34%	-10	1	23	2
O=C(CCCc1ccccc1)NCc1ccc(Cl)cc1	3%	-10%	16	1	u	-8
C=CCNC(=S)N/N=C(\C)c1cccnc1	-6%	8%	2	0	-1	-13
COc1ccc(C=C(c2nc3ccccc3s2)c2nc3ccccc3s2)cc1O	28µM*	-20%	-5	0	3	-13
O=c1[nH]c2ccccc2nc1/C=C(\O)c1cccs1	9%	-9%	-17	79*	u	-17

High-throughput results (PubChem BioAssay)
